Source: PubChem BioAssay (NCI)
Compounds without any hit were thinned out: in the full panel of roughly 79,000, 15% have a hit. Activity calls are given as the source filed them. Cut-off read from the data, not from the text of the source: active = growth inhibition above about 70%; inactive = the rest.

Columns and labels:
[1] = NCI Yeast Anticancer Drug Screen. Data for the rad52 strain (AID 147);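 note: 0% = growth of vehicle-treated control cultures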; details: S. cerevisiae rad52 mutant growth inhibition, hits give high values
How it was run: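 Genetically altered yeast (DNA damage repair defect) treated with compound; inhibition calculated relative to vehicle.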

[2] = NCI Yeast Anticancer Drug Screen. Data for the wt1 strain (AID 149);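 note: 0% = growth of vehicle-treated wt1 cultures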; details: S. cerevisiae wt1 strain (SPY 50644) growth inhibition, hits give high values
How it was run: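 Growth inhibition read against vehicle controls after compound exposure of the wt1 yeast strain.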

[3] = NCI Yeast Anticancer Drug Screen. Data for the rad50EPP+ strain (AID 151);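 note: 0% = growth of vehicle-treated control cultures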; details: S. cerevisiae rad50 mutant strain, hits give high values
How it was run: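 Strain rad50EPP+; compound exposure; % growth inhibition vs vehicle.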

[4] = NCI Yeast Anticancer Drug Screen. Data for the mgt1 strain (AID 153); details: S. cerevisiae mgt1 mutant growth inhibition, hits give high values
How it was run: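 Read-out: yeast growth inhibition vs vehicle control. Strain mgt1, drawn from a panel altered in DNA damage repair or cell cycle control.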

[5] = NCI Yeast Anticancer Drug Screen. Data for the rad50 strain (AID 155);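 note: 0% = growth of vehicle-only cultures of the same strain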; details: S. cerevisiae rad50 strain growth inhibition, hits give high values
How it was run: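 Readout: growth inhibition relative to vehicle-treated cultures. Compound exposure was carried out in a genetically defined yeast strain deficient in DNA damage repair.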

[6] = NCI Yeast Anticancer Drug Screen. Data for the mec2-1 strain (AID 157); details: S. cerevisiae mec2-1 strain, hits give high values
How it was run: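 Cells of the genetically defined mec2-1 yeast strain are incubated with test compound. Inhibition of growth is calculated against vehicle-treated controls.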

[7] = NCI Yeast Anticancer Drug Screen. Data for the rad14 strain (AID 159);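 note: 0% = growth of vehicle-treated control cultures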; details: S. cerevisiae rad14 strain growth inhibition, hits give high values
How it was run: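 Growth inhibition vs vehicle controls; genetically altered yeast strain (DNA damage repair defect) treated with test compounds.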

[8] = NCI Yeast Anticancer Drug Screen. Data for the sgs1 mgt1 strain (AID 161);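 note: 0% = growth of cultures given vehicle only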; details: S. cerevisiae sgs1 mgt1 strain, hits give high values
How it was run: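 Mutant yeast exposed to compound; growth scored against vehicle-only wells.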

[9] = NCI Yeast Anticancer Drug Screen. Data for the cln2 rad14 strain (AID 165);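 note: 0% = growth equal to vehicle treated cultures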; details: S. cerevisiae cln2 rad14 strain, hits give high values
How it was run: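 The screen exposed genetically defined yeast (cln2 rad14) to test compounds and scored growth inhibition relative to vehicle-treated controls.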

[10] = NCI Yeast Anticancer Drug Screen. Data for the bub3 strain (AID 167); details: S. cerevisiae bub3 mutant strain, hits give high values
How it was run: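 Readout: yeast growth inhibition, expressed relative to vehicle-only wells. The test organism is a mutant strain from a panel with lesions in DNA repair or checkpoint genes.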

[11] = NCI Yeast Anticancer Drug Screen. Data for the wt2 strain (AID 169);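 note: 0% = growth of vehicle-treated yeast cultures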; details: S. cerevisiae wt2 strain growth inhibition, hits give high values
How it was run: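 Steps: yeast strain treated with compound; growth recorded; inhibition calculated relative to cultures given vehicle alone.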

[12] = NCI Yeast Anticancer Drug Screen. Data for the mlh1 strain (AID 171);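 note: 0% = growth of vehicle-treated control cultures of the same strain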; details: S. cerevisiae mlh1 strain growth inhibition, hits give high values
How it was run: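 Yeast screen: mutant strain plus compound, growth scored against vehicle control wells.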

[13] = NCI Yeast Anticancer Drug Screen. Data for the sgs1 strain (AID 173);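 note: 0% = growth of vehicle-only control cultures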; details: S. cerevisiae sgs1 mutant, hits give high values
How it was run: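 Inhibition of yeast growth served as the measure. The mutant strain was treated with each compound, and growth was normalised to cultures receiving vehicle alone.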

[14] = NCI Yeast Anticancer Drug Screen. Data for the mlh1 rad18 strain (AID 175); details: S. cerevisiae mlh1 rad18 strain growth inhibition, hits give high values
How it was run: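 Compound-treated yeast growth, normalised to vehicle controls. Strain bears defined DNA repair mutations.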

[15] = NCI Yeast Anticancer Drug Screen. Data for the rad18 strain (AID 177); details: S. cerevisiae rad18 mutant growth inhibition, hits give high values
How it was run: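 Inhibition values reflect reduced yeast growth compared with vehicle-treated controls, using a strain engineered with a DNA damage repair defect.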

[16] = at 5.0 µM (retest, dose inferred, filed as 0.5)
[17] = at 50.0 µM (retest, dose inferred, filed as 5.0)

Measured: growth inhibition

NC(=O)c1c([N+](=O)[O-])cc(C(F)(F)F)cc1[N+](=O)[O-]
inactive: [1]; at 1.2 µM 2% | [1]; at 3.7 µM 1% | [1]; at 11.0 µM 3% | [1]; at 33.0 µM 6% | [1]; at 100.0 µM 7% | [2]; at 1.2 µM 0% | [2]; at 3.7 µM 0% | [2]; at 11.0 µM 0% | [2]; at 33.0 µM 2% | [2]; at 100.0 µM 2% | [3]; at 1.2 µM 1% | [3]; at 3.7 µM 5% | [3]; at 11.0 µM 7% | [3]; at 33.0 µM 16% | [3]; at 100.0 µM 40% | [4]; at 1.2 µM 3% | [4]; at 3.7 µM 5% | [4]; at 11.0 µM 4% | [4]; at 33.0 µM 6% | [4]; at 100.0 µM 6% | [5]; at 1.2 µM -1% | [5]; at 3.7 µM 0% | [5]; [16] -6% | [5]; at 11.0 µM -1% | [5]; at 33.0 µM 3% | [5]; [17] -4% | [5]; at 100.0 µM 11% | [6]; at 1.2 µM 0% | [6]; at 3.7 µM 0% | [6]; [16] 18% | [6]; at 11.0 µM 0% | [6]; at 33.0 µM 3% | [6]; [17] 3% | [6]; at 100.0 µM 10% | [7]; at 1.2 µM 2% | [7]; at 3.7 µM 0% | [7]; at 11.0 µM 0% | [7]; at 33.0 µM 0% | [7]; at 100.0 µM 1% | [8]; [16] 5% | [8]; [17] 2% | [9]; [16] 8% | [9]; [17] 22% | [10]; at 1.2 µM -1% | [10]; at 3.7 µM -1% | [10]; [16] 7% | [10]; at 11.0 µM 0% | [10]; at 33.0 µM -1% | [10]; [17] 23% | [10]; at 100.0 µM 5% | [11]; at 1.2 µM 0% | [11]; at 3.7 µM 1% | [11]; at 11.0 µM 3% | [11]; at 33.0 µM 4% | [11]; at 100.0 µM 8% | [12]; at 1.2 µM -2% | [12]; at 3.7 µM 2% | [12]; at 11.0 µM 2% | [12]; at 33.0 µM 3% | [12]; at 100.0 µM 8% | [13]; at 1.2 µM 1% | [13]; at 3.7 µM 3% | [13]; at 11.0 µM 5% | [13]; at 33.0 µM 11% | [13]; at 100.0 µM 19% | [14]; [16] 55% | [14]; [17] 12% | [15]; at 1.2 µM 0% | [15]; at 3.7 µM 2% | [15]; at 11.0 µM 4% | [15]; at 33.0 µM 6% | [15]; at 100.0 µM 16%
active: [5]; at 50.0 µM 97.8% | [6]; at 50.0 µM 97.2% | [8]; at 50.0 µM 98.4% | [9]; at 50.0 µM 84.3% | [10]; at 50.0 µM 93.1% | [14]; at 50.0 µM 97.8%

Cc1cc(=O)oc2c(C)c3occc(=O)c3cc12
inactive: [1]; at 1.2 µM 1% | [1]; at 3.7 µM 2% | [1]; at 11.0 µM 17% | [1]; at 33.0 µM 48% | [2]; at 1.2 µM 4% | [2]; at 3.7 µM -2% | [2]; at 11.0 µM 0% | [2]; at 33.0 µM 5% | [2]; at 100.0 µM 23% | [3]; at 1.2 µM -1% | [3]; at 3.7 µM -1% | [3]; at 11.0 µM 4% | [3]; at 33.0 µM 29% | [3]; at 100.0 µM 67% | [4]; at 1.2 µM -5% | [4]; at 3.7 µM 3% | [4]; at 11.0 µM -11% | [4]; at 33.0 µM -10% | [4]; at 100.0 µM 44% | [5]; at 1.2 µM -1% | [5]; at 3.7 µM 2% | [5]; [16] 24% | [5]; at 11.0 µM 18% | [5]; at 33.0 µM 59% | [5]; [17] 67% | [6]; at 1.2 µM -2% | [6]; at 3.7 µM 0% | [6]; [16] -6% | [6]; at 11.0 µM 4% | [6]; at 33.0 µM 14% | [6]; [17] 21% | [6]; at 50.0 µM 67.2% | [6]; at 100.0 µM 40% | [7]; at 1.2 µM 2% | [7]; at 3.7 µM 2% | [7]; at 11.0 µM 1% | [7]; at 33.0 µM 9% | [7]; at 100.0 µM 28% | [9]; [16] -17% | [9]; [17] 15% | [9]; at 50.0 µM 43.8% | [10]; at 1.2 µM -1% | [10]; at 3.7 µM -1% | [10]; [16] 12% | [10]; at 11.0 µM 3% | [10]; at 33.0 µM 5% | [10]; [17] 19% | [10]; at 100.0 µM 15% | [11]; at 1.2 µM -1% | [11]; at 3.7 µM -2% | [11]; at 11.0 µM 1% | [11]; at 33.0 µM 10% | [11]; at 100.0 µM 32% | [12]; at 1.2 µM -1% | [12]; at 3.7 µM 4% | [12]; at 11.0 µM 2% | [12]; at 33.0 µM 11% | [12]; at 100.0 µM 48% | [13]; at 1.2 µM 0% | [13]; at 3.7 µM -2% | [13]; at 11.0 µM 0% | [13]; at 33.0 µM 6% | [13]; at 100.0 µM 34% | [14]; [16] 11% | [14]; [17] 21% | [14]; at 50.0 µM 63.1% | [15]; at 1.2 µM -1% | [15]; at 3.7 µM -4% | [15]; at 11.0 µM -2% | [15]; at 33.0 µM 7% | [15]; at 100.0 µM 40%
active: [1]; at 100.0 µM 86% | [5]; at 50.0 µM 94.3% | [5]; at 100.0 µM 84% | [10]; at 50.0 µM 78%
